Source: PubChem BioAssay (NCATS)
Results filed as inconclusive are left out. Where a call stands in place of a potency, no number is given. Activity calls are given as the source filed them. Calls follow the shape of the dose curve; as a rule, active = well fitted inhibition curve with a large enough effect; inconclusive = small, poorly fitted or top-dose-only effect; inactive = flat fitted curve, though single readings scatter.

target: Calcium and integrin-binding protein 1 (Homo sapiens) (UniProt Q99828); assay: Primary qHTS for Identification of Calcium Integrin Binding Protein 1 (CIB1) Competitor (AID 1508620); conditions: CIB1-GST / FITC-alphaIIb peptide fluorescence polarization; series mostly up to 114 µM;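 also: GST tagged CIB1 binding a fluorescein labelled alphaIIb integrin peptide tracer; top concentration of the series differs between compounds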
Method in brief: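 CIB1-GST (1 uM final) and compound incubated 15 min at room temperature before adding FITC-alphaIIb peptide tracer (100 nM final). Competition for binding read by fluorescence polarization (ex 480, em 540) after another 15 min at room temperature.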

Chain of Calcium and integrin-binding protein 1 (Homo sapiens) (Q99828 whole entry, looked up): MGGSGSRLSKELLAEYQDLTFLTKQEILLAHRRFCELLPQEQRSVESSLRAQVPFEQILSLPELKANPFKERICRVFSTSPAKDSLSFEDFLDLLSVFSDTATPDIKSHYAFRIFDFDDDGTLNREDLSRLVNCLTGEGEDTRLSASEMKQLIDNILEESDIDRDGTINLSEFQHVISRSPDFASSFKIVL

Row | Compound | Potency
1 | Cc1cc2c(s1)c1cnn(Cc3ccc(C)c(F)c3)c(=O)c1n2C | inactive
2 | CCNC(=O)C1CCN(C(=O)C(C)(C)NC(=O)Nc2ccccc2Cl)CC1 | inactive
3 | O=C(Nc1cccnc1)C1CCCCC1 | inactive
4 | Cc1cc(C)nc(NC(=S)N2CCN(c3ccc4nncn4c3)CC2)c1 | inactive
5 | O=C(c1cc2sccc2n1Cc1ccccc1)N(CCc1ccc(O)c(O)c1)Cc1ccccc1 | inactive
6 | O=[S+]([O-])(c1ccc2c(c1)OCCO2)N1CCN([S+](=O)([O-])c2ccc(F)cc2Br)CC1 | inactive
7 | Clc1ccccc1-c1ccc2ncnc(NCc3ccc4c(c3)OCO4)c2c1 | inactive
8 | Fc1cc(Nc2nc(-c3ccncc3)nc3ccccc23)ccc1-c1cccc(C(F)(F)F)c1 | inactive
9 | O=C(C1CCN(c2nc(-c3ccc(Br)cc3)cs2)CC1)N1CCOCC1 | inactive
10 | Cc1nnc(-c2ccccc2)n1CCCn1ccnc1 | inactive
11 | Cc1ccc(OCCn2c(CCNC(=O)c3cccs3)nc3ccccc32)cc1 | inactive
12 | CCOC(=O)C1CCN(c2ccc(NCc3ccc(-c4ccc(C#N)cc4)o3)cc2)CC1 | inactive
13 | COc1ccccc1C1=Nn2c(nnc2-c2ccccc2C)SC1 | inactive
14 | O=C(Nc1ccccc1)Nc1nc(Nc2cc(F)cc(F)c2)nc(NC2CCCC2)n1 | inactive
15 | Clc1cccc(CSc2nc3ncc(Br)cc3[nH]2)c1 | inactive
16 | Cc1cc(C)nc(NC(=S)N2CCN(c3cncs3)CC2)c1 | inactive
17 | Cc1cc(N[S+](=O)([O-])c2ccc(NC(=O)Cc3cccc(Cl)c3Cl)cc2)no1 | inactive
18 | NC(=O)C1CCN(c2nc(-c3ccc(OCc4ccccc4)cc3)cs2)CC1 | inactive
19 | NC(=O)C1CCN(c2ncnc(-c3ccc4c(c3)OCCCO4)n2)CC1 | inactive
20 | CC(=O)Nc1sc2c(c1-c1nc3ccccc3s1)CCN(C(C)C)C2 | inactive

Row | Compound | Potency
21 | O=[N+]([O-])c1ccccc1S(=O)(=O)N1CCN(S(=O)(=O)c2ccc3c(c2)OCCO3)CC1 | inactive
22 | Cc1ccc(OCCn2c(CCNC(=O)c3ccccc3Br)nc3ccccc32)cc1 | inactive
23 | Cc1cc(C)n2ncc(C(=O)NCc3ccccc3)c2n1 | inactive
24 | N#Cc1ccccc1OC1=NS(=O)(=O)c2ccccc21 | inactive
25 | O=C(NCCc1nc2ccccc2n1CCO)C1CCCCC1 | inactive
26 | C[C@H]1CN(S(=O)(=O)c2ccc3c(c2)OCCO3)CCN1S(=O)(=O)c1c(F)cccc1F | inactive
27 | N#Cc1nc(Nc2cccc(Br)c2)nc(NC2CCCC2)n1 | inactive
28 | O=S(=O)(c1cccc(O)c1)N1CCN(S(=O)(=O)c2c(F)cccc2F)CC1 | inactive
29 | O=c1c2ccccc2nc2sc(Nc3cccc4ccccc34)nn12 | inactive
30 | Cc1cccc(C2N=C(Nc3nc4ccccc4o3)NC3=C2C(=O)CCC3)c1 (stereo not given) | inactive
31 | O=C(O)c1ccc(S(=O)(=O)N[C@H](Cc2ccc([N+](=O)[O-])cc2)C(=O)O)cc1 | inactive
32 | FC(F)(F)c1cnc(N2CCN(C(=S)Nc3cc(Cl)ccn3)CC2)c(Cl)c1 | inactive
33 | O=C(Nc1ccc(Cl)c([N+](=O)[O-])c1)Nc1cccc(-c2ccncc2)n1 | inactive
34 | O=C(/C=C/c1cccs1)Nc1cccc([S+](=O)([O-])Nc2ccccc2F)c1 | inactive
35 | O=C1Cc2cc(S(=O)(=O)N3CCN(c4ccc(Cl)cc4)CC3)ccc2N1 | inactive
36 | Cc1ccc(S(=O)(=O)NC(N)=NCCC[C@@H](NC(=O)CNC(=O)c2ccccc2)C(=O)Nc2cc(C(F)(F)F)ccc2Cl)cc1 | inactive
37 | Cc1cc2c(s1)c1cnn(Cc3ccccc3C)c(=O)c1n2C | inactive
38 | COc1ccc(C2=Nn3c(nnc3-c3cc(OC)cc(OC)c3)SC2)cc1 | inactive
39 | CN1CCN(c2nnc(NC(=O)Nc3ccc(Cl)c(Cl)c3)s2)CC1 | inactive
40 | Cc1cc(C=CC#N)cc(C)c1Nc1nc(Nc2ccc3c(c2)OCO3)c2[nH]cnc2n1 | inactive
